G9a inh: G9a (human) methyltransferase inhibition | 350,000 compounds, 8.8% hits | Q96KQ7 | G9a H3K9 monomethylation, AlphaScreen, 2 h | Potency, µM (doses to about 102 µM), without a hit: at the top dose activity, negative = inhibition, actives largely listed as inhibitors | AID 504332; also: potency is read from the fitted curve at half-maximal effect; % is scaled to controls: 0 for no effect and ±100 for the full control effect; nearly all actives have a fitted effect of over 75% in size
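Chemiluminescent proximity detection of H3K9 monomethylation, read after 10 min bead incubation in the dark. Reaction: 20 nM G9a, 500 nM biotin-H3K9 peptide, 20 uM SAM cofactor, 2 h, room temperature, following 15 min enzyme-compound preincubation.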
HP1b binding inh: blocks HP1-beta chromodomain binding to methylated histone tails | 390,000 compounds, 0.56% hits | AID 540317 | Potency, µM (top dose mostly 114 µM), for the others: at the top dose activity change, negative = inhibition, usual class: inhibitors | AlphaScreen HP1-beta / biotin-H3K9me3 peptide binding; also: potency is read from the fitted curve at half-maximal effect; nearly all actives have a fitted effect of over 70% in size
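HP1-beta protein (50 nM final) preincubated 30 min at room temperature with biotinylated H3(1-18)K9me3 peptide (50 nM) in PBS pH 7.4, 0.01% Tween-20, then compound added for 30 min. AlphaScreen streptavidin donor/nickel chelate acceptor beads (10 ug/mL final), 30 min dark, luminescence read.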
PI5P4K alpha inh: blocks human PI5P4K alpha kinase activity | P48426 | PI5P4Kalpha enzyme, ADP-Glo luminescence, 60 min; hits give low values | AID 652105 | 330,000 compounds, 1.2% hits | max response, %; active = max response of -50% or lower; inconclusive = between -30% and -50%; inactive = -30% or higher; also: value at the top dose of about 77 µM; % is scaled to controls: 0 for no effect and ±100 for the full control effect
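ADP-Glo luminescence end-point read after a 60 min room-temperature kinase reaction of PI5P4Kalpha plus substrate, initiated with ATP at 5 microM final. Buffer: 0.038 M HEPES pH 7.4, EGTA, 0.1% CHAPS, 5% DMSO.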
L3MBTL1 block: L3MBTL1 (human) inhibition; AlphaScreen L3MBTL1–H3K9me1 peptide binding; 230,000 compounds, 0.66% hits; Q9Y468; Potency, µM (doses to about 57.1 µM), for the others: at the highest dose activity, negative = inhibition, most hits filed as inhibitors; also: potency is read from the fitted curve at half-maximal effect; % is scaled to controls: 0 for no effect and ±100 for the full control effect; nearly all actives have a fitted effect of over 60% in size
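L3MBTL1 50 nM + b-AHA-H3(1-15)K9me1 75 nM, 30 min RT; compound added, 30 min RT; streptavidin donor/Ni-chelate acceptor beads 10 ug/mL each final, 30 min RT dark; AlphaScreen read.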
JMJD2A Tudor: blocks the human JMJD2A Tudor domain; 390,000 compounds, 4.4% hits; O75164; Potency, µM (doses to about 114 µM), for the others: at the top dose activity change, negative = inhibition, actives largely listed as inhibitors; AlphaScreen JMJD2A-Tudor / H3K4me3 peptide binding; also: potency is read from the fitted curve at half-maximal effect; % is scaled to controls: 0 for no effect and ±100 for the full control effect; nearly all actives have a fitted effect of over 50% in size
BAZ2B block: inhibitors of human BAZ2B bromodomain; Q9UIF8; AlphaScreen BAZ2B-H3K14Ac peptide displacement; Potency, µM (titrated, usually from 114 µM), for inactives: top-dose activity change, negative = inhibition, hits mostly inhibitors; 360,000 compounds, 4.4% hits; AID 504333; also: potency is read from the fitted curve at half-maximal effect; % is scaled to controls: 0 for no effect and ±100 for the full control effect; nearly all actives have a fitted effect of over 60% in size
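In this displacement format the biotinylated H3(5-23) peptide acetylated at Lys14 serves as ligand at 50 nM, with BAZ2B at 50 nM in PBS pH 7.4 containing 0.01% Tween-20. Donor and acceptor beads are 10 ug/mL final.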
Numbers without * were called inactive; u = inconclusive; x = no result given; [ ] = dose if it differs, or a comment. Sampled rows, rich in hits. Any-hit rate of the full collection: about 11%. Unless noted, calls follow the shape of the dose curve; as a rule, active = well fitted inhibition curve with a large enough effect; inconclusive = small, poorly fitted or top-dose-only effect; inactive = no such curve, though single readings can be large or run the other way.

SMILES	G9a inh	HP1b binding inh	PI5P4K alpha inh	L3MBTL1 block	JMJD2A Tudor	BAZ2B block
CC(=O)OC1CC(OC(C)=O)[C@]2(C)C(CC(OC(C)=O)[C@]3(C)C2CC[C@@]2(C)C(c4ccoc4)OC(=O)C4O[C@]432)C1(C)C (stereo not given in full)	-14.7%[2.33 µM]	x	x	x	x	x
COc1cc(N2C(=O)C=CC2=O)ccc1N1C(=O)C=CC1=O	x	u	-68.2*	x	4.47µM*	x
CCc1ccc(NC(=O)CSc2nc(C)cc(COC)c2C#N)cc1	-0.7%[59 µM]	40.2%	x	x	-3.7%	-2.4%
CC(C)(NO)/C(=N\O)c1ccccc1	10µM*	70.8µM*	-4.0	5.3%	12.6µM*	39.8µM*
CC1=C(C(=O)OCc2ccccc2)C(c2cccs2)NC(=O)N1CCCC(=O)O (stereo not given)	18.6%	30.1%	-66.4*	5.7%	-11.4%	1.4%
Cc1ccc(CN2CCN(C(=O)c3ccncc3)CC2)cc1	8.91µM*	u	-0.4	1.6%	7.94µM*	22.4µM*
Oc1cccc(/C=N/N2CCN(C3c4ccccc4-c4ccccc43)CC2)c1	u	u	35.7	-0.6%	39.8µM*	u
C/C(CC(=O)N1CCN(C=O)CC1)=N\NC(=O)c1ccc([N+](=O)[O-])cc1	10µM*	32.5%	6.0	9.2%	-7.4%	-0.2%
CCOc1ccc(C(=O)CCN2CCCCC2)cc1	8.91µM*	53.3%	1.2	u	4.7%	38.9%
COCCn1c(SCc2ccccc2F)nc2c([nH]c3ccccc32)c1=O	6.9%[59 µM]	31.7%[57 µM]	x	x	3.5%	0.8%
COc1cc2c(C#N)c(N3CCc4ccccc4C3)nc(N)c2c(N)n1	-3.0%[12.7 µM]	-21.2%	u	-19.4%	4.47µM*	u
CC(CSC(=O)c1ccccc1)C(=O)N1C[C@@H](Sc2ccccc2)C[C@H]1C(=O)O (stereo not given in full)	-32.0%[12.7 µM]	x	x	x	x	x
N#C[C@@H]1[C@@H]2C(=O)N(c3ccc4c(c3)OCCO4)C(=O)[C@@H]2C2c3ccccc3C=CN21 (stereo not given in full)	7.94µM*	x	x	u	x	-27.3%
CCCCc1ccc(Nc2cc(C)nc(-n3nc(C)cc3C)n2)cc1	17.9%[59 µM]	17.5%[57 µM]	x	x	u	-38.1%
CCCOc1ccc(C(=O)Nc2cc3nn(-c4ccc(CC)cc4)nc3cc2C)cc1	2.5%[59 µM]	21.7%	x	x	-4.9%	-6.8%
N#C/C(=C\c1ccc(-c2ccccc2C(=O)O)o1)c1nc2ccccc2[nH]1	39.8µM*	5.0%	-69.5*	x	20µM*	79.4µM*
CCn1c(Cc2ccccc2)nnc1SCC(=O)Nc1ccc(N)cc1	50.1µM*	23.7%	x	x	-24.1%	-25.3%
COc1cc(Cl)c(NC(=O)c2cc(S(=O)(=O)N3CCOCC3)cn2C)c(OC)c1	-6.6%[59 µM]	18.6%	x	x	-18.5%	-13.5%
CC12CCC(c3n[nH]c(=S)nc31)C2(C)C (stereo not given)	8.91µM*	-30.9%	-20.0	7.8%	20µM*	-10.7%
COc1ccc(C(=O)NNc2ncnc3c2cnn3-c2cccc(Cl)c2)cc1OC	16.4%[59 µM]	40.8%	x	x	-28.1%	0.9%
CCOc1ccccc1CNC(=O)CN1C(=O)CCn2nc(-c3cn(C)c4ccccc34)cc21	-5.2%[59 µM]	0.0%[57 µM]	x	x	-23.6%	-12.3%
COc1ccc(Br)cc1CNC(=O)Cn1c(=O)c2cccn2c2ccc(F)cc21	-24.5%[59 µM]	9.2%	x	x	-14.1%	-11.6%
COC(=O)c1cc2oc(C)cc2n1Cc1ccc(Br)cc1F	-46.8%[59 µM]	-10.3%	x	x	-12.0%	u
CCOc1ccc(NC(=O)c2ccc(N)cc2)cc1	24.4%[59 µM]	49.7%	-3.4	17.9%	-13.1%	10.8%
COc1ccc(CNCCNC(=O)c2ccco2)c(OC)c1OC	u	u	-1.1	x	u	u
Cn1c(C(=O)N2CCN(c3ncccn3)CC2)cc2c(=O)n(C)c3ccccc3c21	44.7µM*	41.3%	-1.1	x	-2.1%	-2.8%
